{"source": "PubChem BioAssay AID2315", "about": "(National Center for Advancing Translational Sciences (NCATS), 2010)", "note": "Hit rate of the full screen: of about 290,000 compounds, about 27,000 (9.3%) were called active. The sample holds actives, similar compounds and a random draw of the others, so the mix is not that of the screen. Rule as the data show it: active = inhibition mostly above about 28% (no sharp cut-off); inactive = mostly below about 43%.", "data": [{"experiment": "A qHTS for Small Molecule Inhibitors of Shiga Toxin; also: 0% is about no effect", "settings": "Vero cells, Shiga toxin protein synthesis inhibition reporter; at 38.7 µM, active compounds read high", "values": [{"smiles": "Cc1nn(C)cc1C(=O)NNC(=S)Nc1ccc(Cl)cc1", "inhibition": "3.52% (inactive)"}, {"smiles": "COc1ccc(C2(C)NC(=O)N(CC(=O)c3ccc4c(c3)OCO4)C2=O)cc1", "note": "(stereo not given)", "inhibition": "20.5% (inactive)"}, {"smiles": "COc1ccccc1NC(=O)CCC(=O)OC(C)C(=O)c1ccccc1", "note": "(stereo not given)", "inhibition": "-0.996% (inactive)"}, {"smiles": "COc1ccc(S(=O)(=O)N2CCSCC2)cc1", "inhibition": "-9.94% (inactive)"}, {"smiles": "CSc1ncc(Cl)c(C(=O)Nc2cc(C)ccc2C)n1", "inhibition": "-0.876% (inactive)"}, {"smiles": "Cc1nc2ccccc2n1CC(O)c1ccccc1", "note": "(stereo not given)", "inhibition": "-2.2% (inactive)"}, {"smiles": "CCNS(=O)(=O)c1ccc(NC(=O)Nc2cccc(OC)c2)cc1", "inhibition": "-33.1% (inactive)"}, {"smiles": "CSc1ccccc1OCc1cc(C(=O)N(C)CCc2c(C)n[nH]c2C)no1", "inhibition": "-3.19% (inactive)"}, {"smiles": "O=C(COc1ccccc1[N+](=O)[O-])NC1CC1", "inhibition": "19.4% (inactive)"}, {"smiles": "CCOc1ccc(C2NC(=S)NC3=C2CCc2ccccc23)cc1", "note": "(stereo not given)", "inhibition": "50.5% (active)"}, {"smiles": "Cc1cc(NC(=O)c2ccc(F)cc2)ccc1NC(=O)c1ccco1", "inhibition": "39.7% (inactive)"}, {"smiles": "COc1ccc(NC(=O)CCCNC(=O)Cn2cnc3sc4c(c3c2=O)CCCC4)cc1OC", "inhibition": "-15.7% (inactive)"}, {"smiles": "CN(C)c1ccnc(Nc2ccc(F)cc2)c1C#N", "inhibition": "7.86% (inactive)"}, {"smiles": "COc1ccc(OC)c(S(=O)(=O)N2CCCC(C(=O)NCCc3ccccc3)C2)c1", "note": "(stereo not given)", "inhibition": "9.04% (inactive)"}, {"smiles": "Cn1c(SCC(=O)N2CCCCC2)nc2c(c1=O)SCC2", "inhibition": "-17.3% (inactive)"}, {"smiles": "O=C1c2ccccc2C(=O)C1c1ccccc1F", "inhibition": "-16.3% (inactive)"}, {"smiles": "COc1ccc(/C=C2\\SC(=S)N(CCC(=O)Nc3ccccn3)C2=O)cc1OC", "inhibition": "-13.3% (inactive)"}, {"smiles": "Cc1cccc(NC(=O)C2CCCN(C(=O)Nc3ccc(F)cc3)C2)c1C", "note": "(stereo not given)", "inhibition": "1.84% (inactive)"}, {"smiles": "OC(c1nnc(-c2ccccc2)o1)c1cccs1", "note": "(stereo not given)", "inhibition": "111% (active)"}, {"smiles": "NS(=O)(=O)c1ccc(NC(=O)COC(=O)c2c3c(nc4ccccc24)/C(=C\\c2ccc4c(c2)OCO4)CCC3)cc1", "inhibition": "3.72% (active)"}, {"smiles": "CC1(C)Cc2c(sc(NC(=O)C(=O)N3CCOCC3)c2C#N)CO1", "inhibition": "-10.6% (inactive)"}, {"smiles": "O=C1CSC(=S)N1c1ccc(O)cc1", "inhibition": "-10.4% (inactive)"}, {"smiles": "CCC1Oc2ccccc2N(CC(=O)NCCCN2CCN(CC)CC2)C1=O", "note": "(stereo not given)", "inhibition": "-4.33% (inactive)"}, {"smiles": "COCCNC(=S)N(CCc1c(C)[nH]c2ccc(C)cc12)Cc1cccnc1", "inhibition": "3.9% (inactive)"}, {"smiles": "CC(=O)Oc1cccc(N2C(=O)CC(Nc3ccc(N4CCOCC4)cc3)C2=O)c1", "note": "(stereo not given)", "inhibition": "58.2% (active)"}, {"smiles": "CC(=O)Nc1ccc(Oc2ccc3c(c2)C(=O)NC3=O)cc1", "inhibition": "-7.33% (inactive)"}, {"smiles": "O=C(c1ccco1)N1CCN(Cc2cccc(C(F)(F)F)c2)CC1", "inhibition": "-13.9% (inactive)"}, {"smiles": "CCCCSc1nnc(-c2ccc(C)cc2)o1", "inhibition": "63.2% (active)"}, {"smiles": "O=C(NCc1ccco1)/C(=C/c1cccc([N+](=O)[O-])c1)NC(=O)c1ccco1", "inhibition": "-2.89% (inactive)"}, {"smiles": "COc1ccccc1C(=O)COC(=O)CNS(=O)(=O)c1ccc(NC(C)=O)cc1", "inhibition": "-27.5% (inactive)"}, {"smiles": "COc1ccc(-c2ccc(C3C4C=CCCC4(C)C(=O)N3Cc3ccccc3)c(F)c2)cc1OC", "note": "(stereo not given)", "inhibition": "-1.56% (inactive)"}, {"smiles": "COc1ccccc1OCCNC(=O)CCNC(=O)c1ccccc1Cl", "inhibition": "5.05% (inactive)"}, {"smiles": "Cc1cccc(CSc2nnc(C)c(=O)n2N)c1", "inhibition": "-13% (inactive)"}, {"smiles": "CC(=O)Nc1ccc(S(=O)(=O)N(C)CC(=O)NCCC2=CCCCC2)cc1", "inhibition": "-23.7% (inactive)"}, {"smiles": "CNC(=O)c1cc2c(ccc3ccccc32)oc1=N", "inhibition": "30.1% (inactive)"}, {"smiles": "O=C(NC(=S)Nc1ccccc1N1CCCCC1)c1ccc(F)cc1", "inhibition": "-27.2% (inactive)"}, {"smiles": "C=CCN1C(=O)C(Cc2cccc(Cl)c2)S/C1=N/N=C/c1ccco1", "note": "(stereo not given)", "inhibition": "-3.82% (inactive)"}, {"smiles": "COc1ccccc1CN1CCCC(N2CCN(c3ccc(F)cc3)CC2)C1", "note": "(stereo not given)", "inhibition": "-2.63% (inactive)"}, {"smiles": "Nc1ccccc1Sc1ccc(C(F)(F)F)cc1[N+](=O)[O-]", "inhibition": "-8.21% (inactive)"}, {"smiles": "CC(C)c1cc(C(N)=O)c(NC(=O)c2cccc(COc3ccc(Br)cc3)c2)s1", "inhibition": "199% (active)"}, {"smiles": "CC1CCCCC1NC(=O)c1cn(C)c2ccc(S(=O)(=O)N3CCOCC3)cc2c1=O", "note": "(stereo not given)", "inhibition": "-15.7% (inactive)"}, {"smiles": "C/C(=N\\Nc1nncc2ccccc12)c1ccc(Cl)c([N+](=O)[O-])c1", "inhibition": "59.8% (inactive)"}, {"smiles": "O=C(Nc1ccccc1)c1ccccc1NC(=O)C(F)(F)F", "inhibition": "52.8% (inactive)"}, {"smiles": "Cc1cccc(N=Nc2c(C)[nH]n(-c3ccccc3)c2=O)c1", "inhibition": "-4.8% (inactive)"}, {"smiles": "O=C(CNC(=O)c1cc2c(s1)CCC2)Nc1ccccc1Br", "inhibition": "61.2% (active)"}, {"smiles": "Cc1ccc(OCC(=O)Nc2ccc(C(=O)O)cc2NC(=O)COc2ccc(C)c(C)c2)cc1C", "inhibition": "-6.8% (inactive)"}, {"smiles": "COc1ccc(C(=O)NCc2nnc(SCCOc3ccccc3)n2C)cc1", "inhibition": "-8.47% (inactive)"}, {"smiles": "O=C(CCC(=O)OCc1ccc(Cl)cc1)Nc1ccccc1", "inhibition": "-15.7% (inactive)"}, {"smiles": "Cc1c(CC(=O)NCCCCCC(=O)O)c(=O)oc2cc3occ(-c4ccccc4)c3cc12", "inhibition": "-4.34% (inactive)"}, {"smiles": "O=C(N/C(=C\\c1ccc(F)cc1)C(=O)N1CCCCCC1)c1ccccc1", "inhibition": "-12.7% (inactive)"}, {"smiles": "COc1ccc(Nc2ccc([N+](=O)[O-])cn2)cn1", "inhibition": "25.8% (inactive)"}, {"smiles": "COc1ccc(Cc2nnc(SC)[nH]c2=O)cc1", "inhibition": "-10.4% (inactive)"}, {"smiles": "COc1ccc(-c2nc3n(c2Br)CCC3)cc1", "inhibition": "87.2% (active)"}, {"smiles": "O=C1N=C(N2CCc3ccccc3C2)S/C1=C\\c1ccc(O)cc1", "inhibition": "33% (inactive)"}, {"smiles": "O=C(CCn1nnnc1CN1CCOCC1)N1CCC(c2ccccc2Cl)C1", "note": "(stereo not given)", "inhibition": "11% (inactive)"}, {"smiles": "COc1ccc(-c2csc(Nc3ccccn3)n2)cc1", "inhibition": "48% (active)"}, {"smiles": "O=C(N/N=C/c1ccc([N+](=O)[O-])cc1)C(=O)N1CCCC1", "inhibition": "19% (inactive)"}, {"smiles": "COc1ccc(OCc2nnc3n2N=C(c2ccccc2)C(CC(=O)O)S3)cc1", "note": "(stereo not given)", "inhibition": "-9.4% (inactive)"}, {"smiles": "Cc1ccc(C)c(N2CCN(S(=O)(=O)c3c(C)[nH]c(C)c3C(=O)N3CCCC3)CC2)c1", "inhibition": "3.26% (inactive)"}, {"smiles": "COc1ccc(-c2cc(C(=O)NC(Cc3c[nH]c4ccccc34)C(=O)O)c(C)o2)cc1OC", "note": "(stereo not given)", "inhibition": "29.3% (active)"}, {"smiles": "COc1ccc(CN2CCCC(C(=O)N3CCCCC3)C2)cc1", "note": "(stereo not given)", "inhibition": "-9.61% (inactive)"}, {"smiles": "Cc1cc(=O)[nH]c(Nc2cccc(Br)c2)n1", "inhibition": "-10.8% (inactive)"}, {"smiles": "Cc1occc1C(=O)Nc1nnc(C2CCCCC2)s1", "inhibition": "60.1% (active)"}, {"smiles": "CS(=O)(=O)C1=NN2C(=N)/C(=C\\c3ccc(OCCOc4ccccc4)cc3)C(=O)N=C2S1", "inhibition": "13.4% (inactive)"}, {"smiles": "Cc1cccc(NC(=O)N2CCCCCC2)c1C", "inhibition": "46.2% (inactive)"}, {"smiles": "Nc1cccc(-c2cc(-c3ccccc3)nc(-c3cccc(N)c3)n2)c1", "inhibition": "-3.83% (inactive)"}, {"smiles": "CCSc1nnc(NC(=O)c2ccc(C)cc2)s1", "inhibition": "71.3% (active)"}, {"smiles": "Cn1cc(CNC(=O)c2ccc(OC3CCN(Cc4ccccn4)CC3)cc2)cn1", "inhibition": "4.02% (inactive)"}, {"smiles": "CCS(=O)(=O)c1cc([N+](=O)[O-])c(Sc2ccccc2N)s1", "inhibition": "101% (active)"}, {"smiles": "CCOc1ccc(N(C(=O)c2snc(C(N)=O)c2N)C(C(=O)NCC2CCCO2)c2c[nH]c3ccccc23)cc1", "note": "(stereo not given)", "inhibition": "-13.1% (inactive)"}, {"smiles": "Cc1ccc(-n2nc3ccc(NC(=O)/C=C/c4ccco4)cc3n2)cc1C", "inhibition": "63.8% (active)"}, {"smiles": "CCOC(=O)c1cc(Sc2ccccc2N)cc(C(=O)OCC)n1", "inhibition": "-2.59% (inactive)"}, {"smiles": "CN(C)/C=C/C(=O)c1ccccc1F", "inhibition": "30.4% (inactive)"}, {"smiles": "CC(=O)c1ccc(OCCN2CCOCC2)cc1", "inhibition": "32.1% (inactive)"}, {"smiles": "Cc1c(C(=O)NCCN(C)C)oc2ccc(S(=O)(=O)N3CCCC3)cc12", "inhibition": "-2.78% (inactive)"}, {"smiles": "COc1ccc(-n2ncc3c2CC(C)(C)CC3NC(=O)CCc2c(C)noc2C)cc1", "note": "(stereo not given)", "inhibition": "27.2% (inactive)"}, {"smiles": "CCOc1ccccc1CNS(=O)(=O)c1cc(-c2cc(C)no2)ccc1C", "inhibition": "-5.31% (inactive)"}, {"smiles": "CCn1nc(C)c(CNC(=O)C2CCC(=O)N(Cc3cccc(F)c3)C2)c1C", "note": "(stereo not given)", "inhibition": "-13.2% (inactive)"}, {"smiles": "CC(C)c1cc(C(=O)N/N=C/c2ccoc2)c(O)c(C(C)C)c1", "inhibition": "4.23% (inactive)"}, {"smiles": "Cc1oc2c(C)c3oc(=O)c(CC(=O)N[C@@H](CC(C)C)C(=O)N[C@@H](Cc4ccccc4)C(=O)O)c(C)c3cc2c1C", "inhibition": "-6.95% (inactive)"}, {"smiles": "CCOc1ccc(OCC(=O)Nc2c3c(nn2C(C)(C)C)CS(=O)(=O)C3)cc1", "inhibition": "-5.61% (inactive)"}, {"smiles": "O=C(Nc1nnc(C2=COCCO2)o1)c1ccc([N+](=O)[O-])s1", "inhibition": "-3.51% (inactive)"}, {"smiles": "COc1ccc(CCNS(=O)(=O)c2cccc([N+](=O)[O-])c2)cc1", "inhibition": "-8.39% (inactive)"}, {"smiles": "Cn1c(-c2ccc(F)cc2)cnc1SCC(=O)NNC(=O)Cc1ccccc1", "inhibition": "18.3% (inactive)"}, {"smiles": "Cc1cc(CN(C)C(=O)c2cc(COc3ccc(C)c(C)c3)on2)n[nH]1", "inhibition": "59.9% (active)"}, {"smiles": "CCOC(=O)[C@@H]1[C@H]2COc3ccc(Br)cc3[C@H]2N2C(=O)N(c3ccc(Cl)cc3)C(=O)[C@@]12C", "inhibition": "-8.05% (inactive)"}, {"smiles": "COc1ccc(Nc2nnc(C)c3ccccc23)cc1", "inhibition": "106% (active)"}, {"smiles": "CS(=O)(=O)c1ccccc1C(=O)Nc1ccc2sccc2c1", "inhibition": "-5.25% (inactive)"}, {"smiles": "CN(C)c1ccc(/C=N/NC(=O)c2ccc(Cn3cc(Br)cn3)o2)cc1", "inhibition": "73.5% (active)"}, {"smiles": "COC(=O)c1ccc(/C=N/NC(=O)C(=O)N2CCCCCC2)cc1", "inhibition": "-5.76% (inactive)"}, {"smiles": "O=C(O)c1ccc(/C=C2/SC(=S)N(c3cccc(C(F)(F)F)c3)C2=O)cc1", "inhibition": "-0.926% (inactive)"}, {"smiles": "Cc1cc(-n2cnc(-c3cn(C)nc3C)n2)no1", "inhibition": "52.5% (active)"}, {"smiles": "O=C(Cc1ccccc1)Nc1cccc(NC(=O)c2ccccc2)c1", "inhibition": "-14.6% (inactive)"}, {"smiles": "Cc1ccc(S(=O)(=O)Nc2nc(N)n(-c3ccccc3)n2)cc1", "inhibition": "-9.63% (inactive)"}, {"smiles": "COc1ccc(N2CCN(C(=O)CNC(=O)c3ccc(Br)o3)CC2)cc1", "inhibition": "-11.6% (inactive)"}]}]}
